Experimental findings from PubChem BioAssay AID652105 (National Center for Advancing Translational Sciences (NCATS), 2013) are described below.

Screen size: about 330,000 compounds; about 4,100 (1.2%) were called active. Roughly 2% stayed inconclusive and do not appear here. This excerpt belongs to a sample that is enriched for actives. A number with no mark means an inactive call. How the source made its calls: active means max response of -50% or lower; inconclusive means between -30% and -50%; inactive means -30% or higher.
On the % scale 0 is the no-effect control and ±100 the full control effect.

For this test, the target named is Phosphatidylinositol 5-phosphate 4-kinase type-2 alpha (Homo sapiens) (UniProt P48426). The experiment in a line: qHTS for Inhibitors of phosphatidylinositol 5-phosphate 4-kinase (PI5P4K). Further: value at the top dose of about 77 µM. Conditions: PI5P4Kalpha enzyme, ADP-Glo luminescence, 60 min; stronger effect = lower value. An excerpt: In addition to finding PI5P, we discovered the type II phosphatidylinositol 5-phosphate 4-kinase (PI5P4K) family (alpha, beta, gamma isoforms) that catalyze the conversion of PI5P to PI(4,5)P2. Alternatively, PI(4,5)P2 can also be synthesized through phosphatidylinositol-4-phosphate (PI4P) by the type I phosphatidylinositol 4-phosphate 5-kinases (PI4P5K). These PI5P4K enzymes therefore represent one way by which cells can regulate endogenous PI5P levels and play important roles in insulin signaling and in stress responses.
Sequence of Phosphatidylinositol 5-phosphate 4-kinase type-2 alpha (Homo sapiens) (P48426 whole entry, looked up, canonical isoform): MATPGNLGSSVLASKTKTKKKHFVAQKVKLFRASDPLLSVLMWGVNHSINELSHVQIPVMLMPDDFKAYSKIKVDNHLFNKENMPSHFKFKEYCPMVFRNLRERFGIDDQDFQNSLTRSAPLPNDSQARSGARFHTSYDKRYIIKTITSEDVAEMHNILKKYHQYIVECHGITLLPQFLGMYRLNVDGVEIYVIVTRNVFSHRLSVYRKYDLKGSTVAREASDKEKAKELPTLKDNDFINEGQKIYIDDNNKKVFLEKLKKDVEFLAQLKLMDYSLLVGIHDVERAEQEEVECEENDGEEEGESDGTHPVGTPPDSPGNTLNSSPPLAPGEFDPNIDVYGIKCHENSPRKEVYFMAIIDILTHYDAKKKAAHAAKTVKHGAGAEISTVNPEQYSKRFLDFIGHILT
This proposal aims to identify and optimize specific modulators of human PI5P4K, phosphatidylinositol-5-phosphate 4-kinase (Type II PIPK), a family of kinases that regulate AKT signaling and tumor cell growth. In this project we aim to identify inhibitors of human PI5P4K using a quantitative high-throughput screening approach against the MLSMR containing ~400,000 small molecules.
NIH Chemical Genomics Center [NCGC]
NIH Molecular Libraries Probe Centers Network [MLPCN]
Assay Submitter (PI): Atsuo Sasaki, Beth Israel Deaconess Medical Center
2 microL of PI5P4Kalpha/substrate buffer (columns 1-2, 5-48) are dispensed into Greiner white solid bottom 1536-well assay plates; column 3 receives only PI5P4Kalpha buffer as 0x substrate controls; column 4 receives only substrate buffer as 0x PI5P4Kalpha controls. Final assay buffer consists of 0.038 M HEPES pH 7.4, 0.28 mM EGTA, 0.1% CHAPS, and 5% DMSO (final concentration). Compounds are then transferred via Kalypsys pin tool equipped with 1536-pin array (10 nL slotted pins, V&P Scientific, San Diego, CA). Following addition of compound, 1 microL of ATP (5 microM final concentration, all columns) is added to initiate the reaction. ATP is diluted in an assay buffer consisting of 0.02 M HEPES pH 7.4, 60 mM MgCl2, 15 microM ATP, and 0.1% CHAPS. The plates are then incubated at room temperature for 60 minutes. ADP-Glo reagent 1 is added (2 microL) and plates incubated for 45 minutes, before ADP-Glo reagent 2 (4 microL) is added and plates incubated for 30 minutes. They are then transferred to a ViewLux high-throughput CCD imager (PerkinElmer) wherein single end-point measurements of luminescence are acquired using a clear filter.
For orientation: Quantitative high-throughput screening tests each substance at several concentrations.
As for `COCc1c(N)c(C)nc(Cl)c1C#N`, the max response is -79.4% (active).

Consider `O=S1(=O)C[C@@H](N2CCN(CCO)CC2)[C@H](COCc2ccccc2)N1`, for which the max response was -1.64%.

Turning to `CN(C)c1cc(-c2ccc(F)cc2)oc(=O)c1Cl`, the max response was -9.22%.

Regarding `O=C(NNC(=S)NCc1ccco1)C(c1ccccc1)c1ccccc1`, the max response is -8.48%.

`CCCCn1nnnc1C(c1ccccc1)N1CCN(c2ccccc2OC)CC1` (stereo not drawn): the max response was 1.03%.

On to `Cc1ccc(-c2c(N)nc3ncccn23)cc1`, for which the max response is 0.002%.

Take `CC(Sc1nnnn1C)C(=O)NC(=O)NC1CCCCC1` (stereo not drawn): the max response was -0.0816%.

On to `O=c1c2ccccc2oc2nc(C3CCCCC3)n(Cc3ccco3)c(=O)c12`, for which the max response is 0.643%.

For the compound `COc1ccccc1CNc1nc(Nc2ccccc2Cl)c2sccc2n1`, the max response is -3.83%.

In the case of `CC(C)(C)C1C/C(=C/c2ccco2)C(=O)/C(=C/c2ccco2)C1` (stereo not drawn), the max response was -12.4%.

With `COc1cccc2sc(NNC(=O)c3nc4ccccc4s3)nc12`, the max response was -61.5% (active).

For `CCOC(=O)[C@]12CCCC=C1N(CCC1=CCCCC1)C(=O)[C@H](CC(=O)N1CCN(C(=O)c3ccco3)CC1)C2`, the max response was -6.59%.

As for `O=C1C=C(NS(=O)(=O)c2ccccc2)C(=O)c2ccccc21`, the max response was 1.96%.

As for `S=c1[nH]nc(NCCc2ccccc2)s1`, the max response was -73.1% (active).

On to `O=c1[nH]c2ccccc2s1`, for which the max response was 5.23%.

With `COC(=O)[C@@]12C[C@@H](CC(=O)NCCCCc3ccccc3)C(=O)N(CCc3ccc(OC)c(OC)c3)C1=CCC(C)(C)C2`, the max response was 21.2%.

`O=C(c1ccccc1)c1ccc(C(=O)N2CCN(c3ccccc3)CC2)cc1`: the max response is 6.71%.

Consider `Nc1c(N(Cc2ccco2)C(=O)c2cccc(F)c2)c(=O)[nH]c(=O)n1Cc1ccccc1`, for which the max response is -14.9%.

Turning to `CC(C)c1ccc(CC(=O)N2CCC2(C)C(=O)NS(=O)(=O)c2ccc(C(C)(C)C)cc2)cc1` (stereo not drawn), the max response is 3.85%.

For `O=C(NN=Cc1ccc(N2CCOCC2)cc1)c1cc2ccccc2cc1O`, the max response is -58.2% (active).

As to `O=C(Cn1cnc2c(OCc3ccccc3)ncnc21)NCc1nc2ccccc2[nH]1`, the max response was -52.2% (active).

Turning to `Cc1ccnc(SC2CC(=O)N(c3ccccc3)C2=O)n1` (stereo not drawn), the max response is -1.33%.

Consider `COC(=O)[C@]12CCCCC=C1N(Cc1ccccc1)C(=O)[C@H](CC(=O)NCc1ccc(C)o1)C2`, for which the max response was -16.1%.

Consider `COc1cccc(-c2cnc3c(NC(C)=O)cc(-c4cccc(NC(C)=O)c4)cn23)c1`, for which the max response is -7.23%.

As for `O=C(COc1ccc(-n2cnnn2)cc1)Nc1ccccc1Cl`, the max response was -51.4% (active).

Take `N#Cc1c(N2CCCCC2)nc(N)c2c(N)nc(SCC(=O)O)cc12`: the max response is -86.9% (active).

As to `CC(C)(C)c1nnc2sc(SCC(O)=C(C#N)c3nc4ccccc4[nH]3)nn2c1=O`, the max response was -56.5% (active).

For the compound `O=C1Nc2cc(C(=O)N3CCC(N4CCCCC4)CC3)ccc2S/C1=C\c1ccccc1`, the max response is -1.98%.

For `CCCC(=O)N1CCC1(C)C(=O)NCc1ccc(SC)cc1` (stereo not drawn), the max response is 0.695%.

Take `Cc1cc2nc(-c3ccc(Cl)cc3)c(Cc3cccc(F)c3)n2c(C)c1Br`: the max response was -6.22%.

In the case of `CCc1nnc(NS(=O)(=O)c2ccc(NC(=S)NC(=O)/C=C/c3cccs3)cc2)s1`, the max response is -51.8% (active).

For the compound `O=C1C(Cl)=C(Oc2ccccc2)C(=O)c2ccccc21`, the max response is -95.6% (active).

Regarding `CCN(CC)C(=O)CSC(Nc1cccc(F)c1)=C(C#N)C#N`, the max response is -66.7% (active).

For the compound `COCCCN1C(=O)c2ccc(C(=O)Nc3ccc(OC)cc3OC)cc2C1=O`, the max response was 2.76%.

Take `C#CCN(C[C@@H]1[C@@H](OC(=O)NC2CC2)[C@@H](OC(=O)NC2CC2)Cn2c(=O)ccc(=O)n21)S(=O)(=O)c1ccc(C)cc1`: the max response is -1.14%.

Take `CCCNC(=O)C1(C)CCN(Cc2ccc(Cl)c(Cl)c2)C1` (stereo not drawn): the max response was 6.81%.

On to `Cc1ccc(NS(=O)(=O)c2ccc(N/N=C/c3ccccc3OCC(=O)O)c([N+](=O)[O-])c2)c(C)c1`, for which the max response was 0.282%.

Regarding `Cn1c(=O)[nH]c(=O)c2c1[nH]c(=S)n2Cc1ccccc1`, the max response is -85.5% (active).

In the case of `CN1CCN(C(=O)c2ccc(-c3cc4nc(NCc5cccnc5)n(C)c(=O)c4s3)cc2)CC1`, the max response is 2.18%.

Regarding `COc1cccc(CNC(=O)[C@@H]2CCCN2C(=O)[C@@H]2CCCN2C(=O)c2ccccc2)c1`, the max response is -1.24%.

As to `Cc1ccc(/C([O-])=C(/C(=S)NCc2ccco2)[n+]2ccccc2)cc1[N+](=O)[O-]`, the max response was -51.3% (active).

Consider `O=c1[nH]c2cccnc2n1-c1ccc([N+](=O)[O-])cc1`, for which the max response was 3.06%.

On to `CCN(CC)c1ccc(C(=O)N/N=C/c2ccc(N3CCOCC3)cc2)cc1`, for which the max response is -1.97%.

For the compound `Clc1cccc(-c2nc3nc4ccccc4nc3n2Cc2ccco2)c1`, the max response was -4.59%.

Take `Fc1ccc(COc2ccc(-c3nnco3)cc2)cc1`: the max response was -2.69%.

As for `COc1ccc(N(C(=O)c2cccnc2)S(=O)(=O)c2ccc3c(c2)n(C)c(=O)n3C)cc1`, the max response was -3.4%.

For the compound `NC(=O)CSc1nnc(NC(=O)c2ccc3ccccc3c2)s1`, the max response was -9.56%.

On to `Cc1ccc2c(CN3CCN(S(=O)(=O)c4ccccc4C(F)(F)F)CC3)cc(=O)oc2c1`, for which the max response is -4.51%.

On to `Cc1ccnc(N2CCCC(C(=O)NC3CC3)C2)n1` (stereo not drawn), for which the max response is -0.042%.

On to `CCOC(=O)C1C(C)C(C(C)(C)C)N(S(=O)(=O)c2ccc(C)cc2)C1c1ccccc1` (stereo not drawn), for which the max response was 6.25%.

Regarding `CC(=O)N1c2ccc(S(=O)(=O)N(C)CC(=O)N(C)Cc3ccccc3)cc2CC1C` (stereo not drawn), the max response was -1.34%.

Take `CCc1nc2c(OCc3ccc(C(=O)OC)cc3)cccn2c1N(C)C(=O)C(C)C`: the max response was -5.01%.

In the case of `O=C(Cn1cnc2c(OCc3ccccc3)ncnc21)NCCCn1ccnc1`, the max response is 1.01%.

In the case of `CCC(=O)N1CCC(C)(C(=O)Nc2cc(OC)c(OC)c(OC)c2)C1` (stereo not drawn), the max response was 10.8%.

`O=S1(=O)CC(N2CCN(Cc3ccccc3F)CC2)CN1Cc1cn(Cc2cccc(C(F)(F)F)c2)nn1` (stereo not drawn): the max response was 4.9%.

Turning to `Cc1cccc(N2CCN(c3ccc(NC(=O)/C=C\C(=O)O)cc3)CC2)c1`, the max response was -9.89%.

As for `CCc1nc2c(OCCC3CCCCC3)cccn2c1N(C)C(=O)c1ccco1`, the max response is -1.87%.

As to `COc1ccc(S(=O)(=O)Nc2ccc3c(c2)OCO3)cc1Cl`, the max response is -4.52%.

With `CC1=C(C(=O)N(C(C)C)C(C)C)CC(CC(=O)NCC2CCCCC2)C(=O)N1Cc1ccccc1` (stereo not drawn), the max response is -7.86%.

For `C[C@H]1Cn2cnc(C(=O)N[C@H](C)c3ccccc3)c2C(=O)N1`, the max response was -2.59%.

Turning to `COc1cc(N2C(=O)CSC2=S)cc(OC)c1OC`, the max response was 0.509%.

For `CCN(CC)CCNC(=O)c1ccc(NC(=O)c2cc(-c3ccncc3)nc3ccccc23)cc1`, the max response is -5.2%.

Regarding `CCCNC(=O)c1cc(C2CCCCN2S(=O)(=O)c2ccc(C#N)cc2)on1` (stereo not drawn), the max response was 7.08%.

As to `CCOc1ccc(-n2c(O)c(/C=N/Nc3nc(C)cc(C)n3)c3ccccc3c2=O)cc1`, the max response was 3.69%.

For the compound `CC1=C(C(=O)OCc2ccccc2)C(c2ccc(C(F)(F)F)cc2)NC(=O)N1CCCCCC(=O)O` (stereo not drawn), the max response is -6.37%.

On to `COc1ccc(-c2cc(NC(C)=O)c3ncc(-c4cc(OC)c(OC)c(OC)c4)n3c2)cn1`, for which the max response is -8.79%.

Regarding `Cc1ccc(/C=C/C(=O)Nc2cc(S(=O)(=O)N3CCCCCC3)ccc2OCC(F)(F)F)o1`, the max response was 2.97%.

For the compound `CC1=C/C(=N\OS(=O)(=O)c2ccccc2)C=CC1=O`, the max response is -78.8% (active).

In the case of `COc1ccc(OC)c(CN2C(=O)CCC2(C)c2nnnn2Cc2ccccc2)c1` (stereo not drawn), the max response was 2.57%.

For the compound `Cc1cccc(C)c1NC(=O)C(c1cccc2ccccc12)n1c(=O)c(-c2ccco2)nc2ccccc21` (stereo not drawn), the max response was -75.2% (active).

As to `Cc1ccc2nc(-c3ccco3)c(Cc3cccc(Cl)c3)n2c1`, the max response was -20%.

For `O=C(COC(=O)c1ccccc1O)NCc1ccco1`, the max response is -51.6% (active).

As to `O=C(CCCCCN1C(=O)c2cccc3cccc(c23)C1=O)NCc1ccco1`, the max response was 0.75%.

For `COC(=O)[C@@]12C[C@@H](CC(=O)N3CCC(c4ccccc4)CC3)C(=O)N(Cc3ccccc3)C1=CCC(C)(C)C2`, the max response was 3.29%.

For the compound `Cc1cc(C(=O)N2CCCC2(C)C(=O)O)c(C)o1` (stereo not drawn), the max response was -1.39%.

Take `CCC(CC)C(C(=O)NC1CCCC1)N1CCN(c2cc(C)nc3ccccc23)CC1` (stereo not drawn): the max response is -1.13%.

In the case of `O=C(COc1ccccc1)Nc1ccc(C(=O)N2CCCC2)cc1`, the max response was 6.33%.

For the compound `CCOC(=O)CSc1nccc(N(C)C)c1C#N`, the max response was -3.71%.

As to `CCCNC(=O)C1(C)CCN1C(=O)Cc1ccc(-c2ccccc2)cc1` (stereo not drawn), the max response is -2.28%.

For `COc1cc(OC)cc(-c2nnc(SCC(=O)Nc3ccc(C(=O)O)cc3)s2)c1`, the max response is -16.4%.

As to `COc1cccc(C(=O)Nc2nc3ccc(S(C)(=O)=O)cc3s2)c1`, the max response is -58.6% (active).

Turning to `Fc1ccc(COc2cccc(-c3n[nH]c(=S)o3)c2)cc1`, the max response was -51.9% (active).

Consider `c1ccc(-c2cc(-c3ccccc3)[nH]n2)cc1`, for which the max response was -6.2%.

Regarding `c1ccc(-c2cc(-c3nnc4sc(-c5ccccn5)nn34)[nH]n2)cc1`, the max response was -57.7% (active).

On to `CCOC(=O)/C=c1\s/c(=C\c2ccccc2OC)c(=O)n1CC(=O)N1CCOCC1`, for which the max response was -6.89%.

Turning to `O=C1c2ccccc2C(=O)N1CCCCCCN1C(=O)c2ccccc2C1=O`, the max response is 1.45%.

With `O=C(c1cc(-c2ccco2)nc2ccccc12)N(Cc1nnc(-c2ccc(Cl)cc2)o1)C1CC1`, the max response was -72.6% (active).

Consider `N=c1c2c3c(sc2ncn1N)CCCC3`, for which the max response is -4.92%.
